CtBP-E1A blk: blocks the CtBP interaction with E1A | AlphaScreen GST-E1A/His-CtBP binding, 1536-well; active compounds read low | AID 651724 | activity change, % (concentration not given with the values) | 0.49% of 340,000 active; in the data active means activity change below about -65%; inconclusive means mostly about -30% to -63%; further: on the % scale 0 is the no-effect control and ±100 the full control effect
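In 5 uL wells, 23 nL compound meets equimolar GST-E1A and His-CtBP (5X stock 125 nM each) for 2 h, 37 °C. Beads (5X, 50 ug/mL) then 1 h, 37 °C, dark.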
G9a block: G9a (human) methyltransferase inhibition. Q96KQ7. G9a H3K9 monomethylation, AlphaScreen, 2 h. Potency, µM (titrated, usually from 102 µM), without a hit: at the top dose activity, negative = inhibition, actives largely listed as inhibitors. 8.8% of 350,000 active. AID 504332; further: potency means the concentration at half of the fitted maximal effect; on the % scale 0 is the no-effect control and ±100 the full control effect; nearly all actives have a fitted effect of over 75% in size
Target sequence (Q96KQ7 913-1193 limits assumed): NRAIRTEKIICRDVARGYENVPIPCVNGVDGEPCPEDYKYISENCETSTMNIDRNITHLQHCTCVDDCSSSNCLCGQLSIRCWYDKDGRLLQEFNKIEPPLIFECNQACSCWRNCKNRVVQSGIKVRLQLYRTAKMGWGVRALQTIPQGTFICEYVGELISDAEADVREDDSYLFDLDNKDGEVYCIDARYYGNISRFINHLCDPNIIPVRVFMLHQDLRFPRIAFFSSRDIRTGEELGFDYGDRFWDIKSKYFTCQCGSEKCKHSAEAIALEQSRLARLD
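Chemiluminescent proximity detection of H3K9 monomethylation, read after 10 min bead incubation in the dark. Reaction: 20 nM G9a, 500 nM biotin-H3K9 peptide, 20 uM SAM cofactor, 2 h, room temperature, following 15 min enzyme-compound preincubation.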
Six1-Eya2 blk: inhibitors of human Six1/Eya2 interaction; AlphaScreen GST-Six1/His-Eya2 binding, biochemical; active compounds read low; activity change, % (no concentration beside the values); 0.56% of 360,000 active; AID 651725; in the data active means activity change below about -65%; inconclusive means mostly about -30% to -63%; further: on the % scale 0 is the no-effect control and ±100 the full control effect
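GST-Six1 + His-Eya2 (5X stock: 250/500 nM); Tris pH 8.0, 300 mM NaCl, 0.05% BSA, 0.02% Tween 20; GSH donor/Ni acceptor beads; 1 h 37 °C dark; AlphaScreen readout.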
HP1b chromo inh: inhibitors of HP1-beta chromodomain binding to methylated histone tails | P83916 | AlphaScreen HP1-beta / biotin-H3K9me3 peptide binding | Potency, µM (doses to about 114 µM), for the others: at the highest dose activity change, negative = inhibition, actives largely listed as inhibitors | 0.56% of 390,000 active | AID 540317; further: potency means the concentration at half of the fitted maximal effect; nearly all actives have a fitted effect of over 70% in size
Target sequence (P83916 whole entry, looked up): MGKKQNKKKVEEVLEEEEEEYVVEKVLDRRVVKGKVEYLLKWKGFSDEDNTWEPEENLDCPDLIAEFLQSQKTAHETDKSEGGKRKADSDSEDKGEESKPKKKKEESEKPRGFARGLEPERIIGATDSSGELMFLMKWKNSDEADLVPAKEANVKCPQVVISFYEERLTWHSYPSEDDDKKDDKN
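Compound inhibition of the preformed complex between 50 nM HP1-beta and 50 nM biotinylated H3K9me3 peptide was read by AlphaScreen. Buffer was PBS pH 7.4 with 0.01% Tween-20. Incubations ran 30 min at room temperature, with 10 ug/mL donor/acceptor beads.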
JMJD2A Tudor: inhibitors of human JMJD2A Tudor domain; O75164; AlphaScreen JMJD2A-Tudor / H3K4me3 peptide binding; Potency, µM (doses to about 114 µM), without a hit: top-dose activity change, negative = inhibition, most hits filed as inhibitors; 4.4% of 390,000 active; further: potency means the concentration at half of the fitted maximal effect; on the % scale 0 is the no-effect control and ±100 the full control effect; nearly all actives have a fitted effect of over 50% in size
BAZ2B inh: blocks human BAZ2B | Potency, µM (top dose mostly 114 µM), for inactives: top-dose activity change, negative = inhibition, hits mostly inhibitors | Q9UIF8 | AID 504333 | AlphaScreen BAZ2B-H3K14Ac peptide displacement | 4.4% of 360,000 active; further: potency means the concentration at half of the fitted maximal effect; on the % scale 0 is the no-effect control and ±100 the full control effect; nearly all actives have a fitted effect of over 60% in size
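AlphaScreen displacement of biotin-H3(5-23)K14Ac peptide (50 nM final) from BAZ2B (50 nM final) in PBS pH 7.4, 0.01% Tween-20; complex preformed 30 min RT, then compounds (top 110 uM) 30 min RT, beads 20 min dark.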
The depositor's hits bear a star; ? = inconclusive; . = no result shown; [ ] = dose if it differs, or a comment. Hits are enriched below; roughly 10% of the tested compounds scored in any of these assays. Unless noted, the call rests on the fitted dose curve; in most records, active means well fitted inhibition curve with a large enough effect; inconclusive means small, poorly fitted or top-dose-only effect; inactive means no such curve, though single readings can be large or run the other way.

SMILES	CtBP-E1A blk	G9a block	Six1-Eya2 blk	HP1b chromo inh	JMJD2A Tudor	BAZ2B inh
COC(=O)c1ccc(N=C(c2ccccc2)c2c(O)n(C)c(=O)n(C)c2=O)cc1	-17	?	-4	52%	-5%	-18%
CCOc1cccc(OCC)c2c(C)[n+](CC3CCCO3)c(C)c1-2 (stereo not drawn)	-6	?	-28	-1%	35µM*	25µM*
COc1cc2[nH]c(=O)n(-c3cccc(Cl)c3)c(=O)c2cc1OC	-2	2%[12.7 µM]	-3	36%	-3%	11%
COC(=O)[C@@]1(OC)C[C@@H]2O[C@@]1(C)n1c3ccccc3c3c4c(c5c6ccccc6n2c5c31)C(=O)N(C)C4	.	-4%[12.7 µM]	.	.	.	.
CCOC(=O)c1c(NC(NC(=O)CF)C(Cl)(Cl)Cl)sc2c1CCCC2 (stereo not drawn)	-14	45µM*	-13	-6%	40µM*	-36%
O=C(Oc1ccccc1)N1CCC[C@@]2(CCN(Cc3cc(C(F)(F)F)cc(C(F)(F)F)c3)C2)C1	.	-1%[12.7 µM]	.	.	.	.
FC(F)(F)c1ccc(CNCCc2ccc3c(c2)OCO3)cc1	.	22µM*	17	-19%	56µM*	79µM*
CCCOP(=O)(OCCC)C(NC(=O)c1cc(OC)c(OC)c(OC)c1)c1ccccc1 (stereo not drawn)	-10	-2%	2	7%	-4%	14%
CCOc1cc(/C=C2\C(=O)NC(=O)N(C)C2=O)cc([N+](=O)[O-])c1O	1	50µM*	-7	31%	-2%	-11%
Cc1cc(C(=O)C[N+]23CCN(CC2)CC3)c(C)n1-c1ccc(Br)cc1	-6	?	-17	4%	-19%	79µM*
Clc1ccc(CNCCc2ccc3c(c2)OCO3)cc1	-1	79µM*	-2	-2%	25µM*	45µM*
O=C(/C=C/c1ccc(Cl)cc1)N[C@@]12CCC(=O)[C@@H]3Oc4c(O)ccc5c4[C@@]31CCN(CC1CC1)C2C5	.	16%[59 µM]	.	.	.	.
Cc1cccc(C)c1N1CCN(c2c(C)cccc2C)CC1	6	40µM*	-5	71%	3%	9%
O=C(N/N=C/c1c(O)n(CCc2ccccc2)c(=O)[nH]c1=O)c1ccncc1	?	20µM*	?	41%	-32%	56µM*
CCCC1(CCC)C(=O)NC(=NCc2ccccc2)NC1=O	4	45µM*	5	1%	-10%	3%
COc1ccc(NC(=O)Cn2c(=O)c3cccn3c3ccccc32)cc1Cl	.	2%[59 µM]	.	42%	6%	1%
O=C(Nc1cccc(F)c1)N1CC2(CCNCC2)C1	.	-6%[12.7 µM]	.	.	.	.
COc1ccc2ccccc2c1CNCCc1ccccc1	.	.	2	31%	-14%	8%
C[C@]12CC[C@@H]3c4ccc(O)cc4C(=O)C[C@H]3[C@@H]1CC[C@@H]2O	2	3%[59 µM]	-2	16%	-24%	?
CN1CCN(C(=S)c2ccc([N+](=O)[O-])cc2)CC1	-19	10µM*	-11	?	?	7%
C=CCN1C(=O)NC(=O)/C(=C/c2cc3c4c(c2)CCCN4CCC3)C1=O	1	?	-9	20µM*	?	50µM*
c1cncc(CNCCc2ccc3c(c2)OCO3)c1	.	.	-3	46%	0%	-13%
CC[C@@]1(O)C(=O)OCc2c1cc1n(c2=O)Cc2cc3c(O)cccc3nc2-1	.	2.5µM*	.	.	.	.
O=c1[nH]c(O)c(C=Nc2ccccc2Sc2ccccc2)c(=O)[nH]1	8	?	8	55%	-10%	-10%
ClC=C(Cl)Cl	.	1%[12.7 µM]	.	.	.	.
SMILES	CtBP-E1A blk	G9a block	Six1-Eya2 blk	HP1b chromo inh	JMJD2A Tudor	BAZ2B inh
COc1ccc(N2C(=O)NC(=O)/C(=C/c3ccc([N+](=O)[O-])s3)C2=O)cc1	.	8.9µM*	-73*	?	56µM*	40µM*
CCCN1CCc2cc(O)cc3c2C1Cc1ccc(O)c(O)c1-3 (stereo not drawn)	.	0.32µM*	.	.	.	.
Cn1c(SCC(=O)N2CCOCC2)nnc1-c1cccc(NC(=O)c2ccccc2)c1	4	10µM*	-6	14%	89µM*	.
C=CCn1c(O)c(Cc2ccc(OCC)cc2)c(=O)[nH]c1=O	-4	3%	4	-12%	32µM*	0%
Cc1cc(OCC(=O)N2CCN(CCc3ccccn3)CC2)cc(C)c1Cl	.	-23%[59 µM]	.	46%	-10%	-37%
CCOP(=O)(OCC)O/C(=C/Cl)c1ccc(Cl)cc1Cl	.	-5%[12.7 µM]	.	.	.	.

Screening data from PubChem.
